From PubChem
Most compounds without a hit are left out; they make up all but 8.1% or so of the library.
SW480 rerep = DNA re-replication induction in SW480 cells | Potency, µM (titrated, usually from 46.1 µM), most hits filed as activators | AID 624297 | 1.8% of 340,000 active | SW480 DNA re-replication, Hoechst DNA content imaging, 48 h; also: nearly all actives have a fitted effect of over 55% in size
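Cells (250 per well) received 23 nL compound or DMSO by pin tool and were kept 48 hr at 37 C, 5% CO2. Nuclei were then stained with Hoechst for 40 min and scanned for DNA content.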
KB-3-1 tox = KB-3-1 parental cell cytotoxicity; KB-3-1 viability, CellTiter-Glo ATP luminescence, 72 h; Potency, µM (doses to about 46.1 µM), hits mostly cytotoxic; 1.4% of 400,000 active; also: nearly all actives have a fitted effect of over 60% in size
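Using CellTiter-Glo luminescence, growth of non-resistant KB-3-1 adenocarcinoma cells is assessed 72 h after pin-tool compound addition at 37 °C. Normalized responses across the concentration series yield fitted curves.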
KB-V1 cytotox = KB-V1 MDR subline cytotoxicity; 3.4% of 400,000 active; AID 1347076; Potency, µM (doses to about 46.1 µM), most hits filed as cytotoxic; KB-V1 MDR cells viability, CellTiter-Glo, 72 h; also: nearly all actives have a fitted effect of over 60% in size
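Drug-selected KB-V1 cells, grown in DMEM lacking phenol red with 10% FBS, receive compound titrations; after three days at 37 degrees C, surviving cell ATP is quantified by CellTiter-Glo luminescence and responses normalized and curve-fitted.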
MCF10A rerep = DNA re-replication induction in MCF 10a cells; Potency, µM (doses to about 46.1 µM), usual class: activators; AID 624296; MCF 10A DNA re-replication, Hoechst nuclear intensity, 48 h; 2.9% of 350,000 active; also: nearly all actives have a fitted effect of over 50% in size
ELG1 DNA repair = inhibitors of ELG1-dependent DNA repair in HEK293T cells; 2.3% of 330,000 active; Potency, µM (titrated, usually from 46.1 µM), actives largely listed as inhibitors; AID 504467; HEK293T ELG1-luciferase reporter, luminescence, 16 h; DNA damage induced by 5-fluorouridine; also: nearly all actives have a fitted effect of over 55% in size
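In this reporter screen, reduction of luminescence relative to DMSO vehicle indicated activity. Compounds and 5-fluorouridine were added together to 2,000 cells per well, incubated for 16 hr at 37 °C, then developed with ONE-Glo.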
Hits are given with their value; ! = a repeat was not active. Calls follow the shape of the dose curve; as a rule, active = well fitted curve in the direction sought with a large enough effect; inconclusive = small, poorly fitted or top-dose-only effect, or another doubt; inactive = no such curve, though single readings can be large; an effect the other way counts as inactive or inconclusive.

Results for CC(=O)N1CCN(c2ccc(S(=O)(=O)N3CCOCC3)cc2[N+](=O)[O-])CC1 ?
SW480 rerep: inactive; KB-3-1 tox: inactive; KB-V1 cytotox: inactive; MCF10A rerep: inactive; ELG1 DNA repair: inconclusive

How did CCOc1ccc(N(CC(=O)Nc2cc(Cl)ccc2C)S(C)(=O)=O)cc1 do in these assays?
SW480 rerep: 18µM; KB-3-1 tox: inactive; KB-V1 cytotox: inactive; MCF10A rerep: inconclusive; ELG1 DNA repair: inactive

How did O=C(Nc1nnc(SCc2ccc(F)cc2)s1)c1ccc2c(c1)C(=O)N(c1ccccc1Cl)C2=O do in these assays?
SW480 rerep: inactive; KB-3-1 tox: inactive; KB-V1 cytotox: inactive; MCF10A rerep: inactive; ELG1 DNA repair: inactive

How did O=C(NCc1ccc2c(c1)OCO2)c1ccc(C2SCC(=O)N2Cc2ccco2)cc1 (stereo not given) do in these assays?
SW480 rerep: inactive; KB-3-1 tox: inactive; KB-V1 cytotox: 20.6µM; MCF10A rerep: inactive; ELG1 DNA repair: inactive

How did COc1cc(C(=O)N2CCN(c3cccc(C(F)(F)F)c3)CC2)ccc1OCC(=O)N1CCOCC1 do in these assays?
SW480 rerep: inactive; KB-3-1 tox: inactive; KB-V1 cytotox: 18.4µM; MCF10A rerep: inactive

What do the screens show for `O=C(Nc1cccc(O)c1)c1noc2c1CCc1ccccc1-2`?
SW480 rerep: inactive; KB-3-1 tox: inactive; KB-V1 cytotox: 23µM!; MCF10A rerep: inactive; ELG1 DNA repair: inconclusive

How did COC(=O)CSC(=S)N1C(C)CCCC1C (stereo not given) do in these assays?
SW480 rerep: inactive; KB-3-1 tox: inactive; KB-V1 cytotox: inconclusive; MCF10A rerep: inactive; ELG1 DNA repair: inactive

How did CCOc1ccc(C(=O)NCC(=O)NC(C)c2ccc(-n3ccnc3)cc2)cc1OCC (stereo not given) do in these assays?
SW480 rerep: inactive; MCF10A rerep: inactive; ELG1 DNA repair: inconclusive

How did C=CCOc1ccc2nc(NC(=O)OC)[nH]c2c1 do in these assays?
SW480 rerep: 1.3µM; KB-3-1 tox: 0.65µM; KB-V1 cytotox: 1.2µM; MCF10A rerep: 1.5µM; ELG1 DNA repair: inconclusive

How did Cc1ccc(-c2nnc(N3CCN(C(=O)COc4ccccc4)CC3)c3ccccc23)cc1 do in these assays?
SW480 rerep: inactive; KB-3-1 tox: 18µM; KB-V1 cytotox: 2.6µM; MCF10A rerep: inconclusive; ELG1 DNA repair: 21µM

How did COCCOC1CCN(C(=O)C2CCC(=O)N(Cc3cccc(F)c3)C2)CC1 (stereo not given) do in these assays?
SW480 rerep: inactive; KB-3-1 tox: inactive; KB-V1 cytotox: inactive; MCF10A rerep: inactive; ELG1 DNA repair: inconclusive

Results for COc1cccc(C(=O)NNc2c3ccccc3nc3ccccc23)c1 ?
SW480 rerep: inactive; KB-3-1 tox: inactive; KB-V1 cytotox: inconclusive; MCF10A rerep: inactive; ELG1 DNA repair: inconclusive

What do the screens show for `CC(C)N(Cc1cc2ccccc2[nH]c1=O)C(=O)C(C)(C)C`?
SW480 rerep: inactive; KB-3-1 tox: inactive; KB-V1 cytotox: inactive; MCF10A rerep: inactive; ELG1 DNA repair: inactive

What do the screens show for `COc1ccc(OCCOc2ccc(N(C)S(=O)(=O)c3ccccc3)cc2)cc1`?
SW480 rerep: inactive; KB-3-1 tox: inactive; KB-V1 cytotox: inactive; MCF10A rerep: inactive; ELG1 DNA repair: inactive

What do the screens show for `COc1cc(C2C(C(=O)Nc3ccccc3)=C(C)Nc3nc(SCC(=O)c4ccc(C)cc4)nn32)ccc1O` (stereo not given)?
KB-3-1 tox: inactive; KB-V1 cytotox: inconclusive

What do the screens show for `CC(=O)Nc1sc2c(c1-c1nc3ccccc3s1)CCN(C(C)C)C2`?
SW480 rerep: 21µM; KB-3-1 tox: 7.3µM; KB-V1 cytotox: inconclusive; MCF10A rerep: inconclusive; ELG1 DNA repair: inconclusive

Results for Cc1ccc(NS(=O)(=O)c2ccc(C(=O)N3CCCCCC3)cc2)cc1 ?
SW480 rerep: inactive; KB-3-1 tox: inconclusive; KB-V1 cytotox: 4.6µM; MCF10A rerep: inactive; ELG1 DNA repair: inactive

Results for Cc1nc(SCC(=O)Nc2nc3ccccc3s2)c(C#N)c(C)c1C ?
SW480 rerep: 5.8µM; KB-3-1 tox: inconclusive; KB-V1 cytotox: inactive; MCF10A rerep: 6.5µM; ELG1 DNA repair: 5.2µM

What do the screens show for `COc1ccc(-c2n[nH]c(C)c2-c2ccc(Cl)cc2)c(O)c1OC`?
SW480 rerep: inactive; KB-3-1 tox: inconclusive; KB-V1 cytotox: inconclusive; MCF10A rerep: 18µM; ELG1 DNA repair: 12µM
